Bioassay records: PubChem, National Center for Advancing Translational Sciences (NCATS)
This is one part of a sample in which hits are shown more often than they occur.
Tb PYK inh: inhibitors of Trypanosoma brucei pyruvate kinase. Q57TT1. TbPYK enzyme, Kinase-Glo Plus ATP luminescence, 45 min. 0.12% of 410,000 active. Potency, µM (doses to about 76.8 µM), for the others: at the highest dose activity, negative = inhibition, usual class: inhibitors; also: potency is read from the fitted curve at half-maximal effect; % is scaled to controls: 0 for no effect and ±100 for the full control effect; nearly all actives have a fitted effect of over 50% in size
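ADP (130 uM final) triggers the TbPYK reaction after compound addition; incubation is 45 min at room temperature. Kinase-Glo Plus is then added and luminescence imaged. Normalized data are fitted to concentration-effect curves.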
CHX counter: affects cycloheximide protein synthesis inhibition readout, counter-screen | 12% of 300,000 active | max response, % | cell reporter, cycloheximide protein synthesis inhibition counterscreen | AID 2314; in the data active = max response mostly above about 13%, no sharp cut-off; inactive = mostly below about 14%; also: read at 38.3 µM for the half of the compounds with a filed dose; 0% is about no effect
Shiga toxin inh: blocks Shiga toxin action in Vero cells; Vero cells, Shiga toxin protein synthesis inhibition reporter; 9.2% of 290,000 active; inhibition, % at 38.7 µM; in the data active = inhibition mostly above about 28%, no sharp cut-off; inactive = mostly below about 43%; also: 0% is about no effect
FBPA Giardia inh: inhibitors of Giardia lamblia fructose-1,6-bisphosphate aldolase; purified Giardia FBPA; Potency, µM (series often up to 59.6 µM), for the others: at the highest dose activity, negative = inhibition, actives largely listed as inhibitors; 0.71% of 290,000 active; also: potency is read from the fitted curve at half-maximal effect; % is scaled to controls: 0 for no effect and ±100 for the full control effect; nearly all actives have a fitted effect of over 55% in size
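Giardia FBPA (40 nM reagent) was preincubated 10 min at RT with compound (up to 57.5 uM final), then substrate plus GAPDH/TPI/NAD/arsenate coupling system with diaphorase/resazurin was added; resorufin fluorescence (525/598 nm) was read after 20 min.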
LmPK inhibitor: blocks Leishmania mexicana pyruvate kinase activity. Q27686. purified LmPK, Kinase-Glo ATP luminescence, 1 h. Potency, µM (doses to about 57.5 µM), without a hit: top-dose activity change, negative = inhibition, usual class: inhibitors. 0.37% of 290,000 active. AID 1721; also: potency is read from the fitted curve at half-maximal effect; % is scaled to controls: 0 for no effect and ±100 for the full control effect
Target sequence (Q27686 whole entry, looked up): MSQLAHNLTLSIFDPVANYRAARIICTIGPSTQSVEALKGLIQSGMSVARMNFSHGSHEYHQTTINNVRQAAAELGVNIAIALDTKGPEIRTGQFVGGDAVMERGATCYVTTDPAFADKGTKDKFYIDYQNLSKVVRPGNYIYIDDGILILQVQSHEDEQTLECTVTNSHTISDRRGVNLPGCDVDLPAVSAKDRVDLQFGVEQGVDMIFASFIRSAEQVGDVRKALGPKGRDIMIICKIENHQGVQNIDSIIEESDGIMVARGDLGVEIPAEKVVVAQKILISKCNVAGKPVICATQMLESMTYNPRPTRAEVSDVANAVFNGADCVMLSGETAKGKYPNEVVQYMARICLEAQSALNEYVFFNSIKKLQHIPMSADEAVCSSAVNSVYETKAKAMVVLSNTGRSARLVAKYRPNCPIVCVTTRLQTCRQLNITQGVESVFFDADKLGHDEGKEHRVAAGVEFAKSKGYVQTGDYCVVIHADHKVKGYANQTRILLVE
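Purified LmPK (0.1 nM) converted ADP (0.1 mM) to ATP with PEP (0.5 mM) in imidazole buffer pH 7.2 with KCl and MgCl2, 1 h at room temperature. ATP was read by Kinase-Glo luminescence; data normalized to uninhibited and no-enzyme controls.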
RE007 growth inh: less growth of the S. pombe RE007 Vpr strain. S. pombe RE007 Vpr strain, BacTiter-Glo ATP luminescence, 24 h. Potency, µM (top dose mostly 92.2 µM), inactives show at the top dose activity change, negative = less growth, most hits filed as inhibitors. 0.21% of 360,000 active. AID 651644; active = well fitted falling curve with a large enough effect; inconclusive = small, poorly fitted or top-dose-only effect; inactive = no such curve, though single readings can be large or run the other way; also: potency is read from the fitted curve at half-maximal effect; % is scaled to controls: 0 for no effect and ±100 for the full control effect; nearly all actives have a fitted effect of over 50% in size
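Fission yeast strain RE007, carrying one chromosomally integrated HIV-1 vpr copy, was seeded at OD 0.01 in PMG+AL medium with 23 nL pinned compound. After 24 h at 30 °C and 99% humidity, viability was read by BacTiter-Glo luminescence.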
* hit, by the source's call; ? = inconclusive; nt = not tested or not shown. Unless noted, calls follow the shape of the dose curve; as a rule, active = well fitted curve in the direction sought with a large enough effect; inconclusive = small, poorly fitted or top-dose-only effect, or another doubt; inactive = no such curve, though single readings can be large; an effect the other way counts as inactive or inconclusive.

SMILES	Tb PYK inh	CHX counter	Shiga toxin inh	FBPA Giardia inh	LmPK inhibitor	RE007 growth inh
Nc1c2c(nc3sc4c(c13)CCCCC4)CCCCC2	0.5%	51.2*	58.6*	-0.3%	-13.8%	7.0%
Cc1noc(Cn2c(=O)c3cc4c(cc3n(CC(=O)Nc3cccc(Cl)c3)c2=O)OCO4)n1	-15.1%	nt	nt	nt	nt	nt
CCN1C(=O)N/C(=C/c2cc(C)n(Cc3ccccc3)c2C)C1=O	5.8%	26.6*	36.7*	-10.2%	-1.0%	7.7%
COc1cc(-c2nnc(SCC(=O)Nc3cccc(C#N)c3)o2)cc(OC)c1OC	-0.1%	nt	nt	nt	nt	nt
C(=N\Nc1nc(-c2ccccc2)cs1)/c1cccs1	-15.4%	67.8*	105.1*	-15.6%	-2.2%	-13.2%
C(=C\c1ccccc1)/C=N/N1CCN(Cc2ccccc2)CC1	-10.9%	27.0*	43.3*	0.6%	3.7%	-7.6%
O=C(CNc1cccc2ccccc12)N/N=C/c1ccc([N+](=O)[O-])o1	3.0%	10.4*	14.4	?	1.9%	-7.7%
COc1cccc(C(=O)COC(=O)c2cccs2)c1	-2.9%	38.3*	76.3*	nt	-13.4%	-25.8%
Cc1[nH]c(C)c(S(=O)(=O)N2CCN(c3ccccc3F)CC2)c1C(=O)N1CCCCC1	1.8%	12.3	-3.1	-6.2%	7.0%	5.0%
CC(=O)N1CCN(c2csc3ccc(Cl)cc3c2=O)CC1	0.0%	nt	nt	nt	nt	nt
O=C(CSc1nc2ccccc2c(=O)n1CCCN1CCOCC1)NC12CC3CC(CC(C3)C1)C2	-4.8%	-5.5	-16.1	4.8%	1.9%	-14.5%
CCCCCCOc1ccc(/C(C)=N/NC2=NCCN2)cc1	10.1%	1.6	-8.6	?	-5.2%	35.5µM*
O=C(NCCCc1ccccc1)c1cccc(Br)c1	0.5%	nt	nt	nt	nt	-21.5%
CCCCN(C)C(=O)c1ccc2c(c1)N(Cc1cccc(F)c1)C(=O)c1ccccc1S2	0.6%	nt	nt	nt	nt	nt
Cc1ccccc1OCC(=O)Nc1ccc2[nH]ncc2c1	-5.2%	14.6*	16.4	10.8%	-2.3%	1.6%
COc1ccc(/C=C/C(=O)Nc2ccccc2)cc1OC	-2.8%	35.6*	126.7*	-10.2%	-8.2%	-1.4%
O=C(/C=C/c1ccco1)Nc1nc(-c2ccc(F)c(F)c2)cs1	-1.3%	18.3*	42.8	4.7%	0.9%	12.5%
COc1cccc(NC(=O)NNS(=O)(=O)c2ccc(OC)cc2OC)c1	-5.5%	-2.3	-5.2	3.9%	4.8%	-5.7%
NC(=S)N/N=C/c1ccccc1[N+](=O)[O-]	-7.4%	0.6	8.4	?	4.0%	1.2%
Cc1csc2ncc(C(=O)Nc3ccccc3Cl)c(=O)n12	2.4%	-2.3	16.1	-1.2%	1.9%	9.3%
CC(C)(C)Cc1nnc(NC(=O)CCc2ccccc2)s1	-1.0%	12.6*	8.3	7.1%	-2.5%	1.1%
Cc1nc(NCCCN2CCOCC2)c2cnn(-c3ccccc3)c2n1	2.7%	nt	nt	nt	nt	2.8%
O=C(Nc1ccc2c(c1)OCCO2)C1CCCN(S(=O)(=O)c2cccc3nsnc23)C1 (stereo not given)	0.3%	24.2*	39.0	-4.0%	-1.7%	-8.7%
CCC1CCC(C(=O)NC(C(=O)Nc2cccc(OC)c2)C(C)C)CC1 (stereo not given)	-1.5%	nt	nt	nt	nt	nt
O=C(/C=C/c1ccccc1)Nc1ccc(C(=O)N2CCCCC2)cc1	-0.8%	13.6	44.4*	-2.7%	1.1%	3.7%
SMILES	Tb PYK inh	CHX counter	Shiga toxin inh	FBPA Giardia inh	LmPK inhibitor	RE007 growth inh
COc1ccc(OC)c(NC(=O)Cc2c(C(=O)O)n(C)c3ccc(C)cc23)c1	1.5%	nt	nt	nt	nt	nt
O=C(Nc1ccc(N2CCOCC2)cc1)c1cccc(-n2cnnc2)c1	-7.0%	11.5	-7.2	nt	-12.7%	11.6%
COc1ccc(/C=C/C(=O)NC(=S)Nc2ccccc2)cc1OC	-1.1%	5.1	18.1	-9.7%	-1.2%	0.7%
CC(C)c1ccc(NC(=O)C2Cc3ccccc3N2C(=O)c2ccccc2)cc1 (stereo not given)	3.9%	nt	nt	nt	nt	nt
CCC(Sc1nc2cc(OC)c(OC)cc2c(=O)n1Cc1ccc(Cl)cc1)C(=O)NCCOC (stereo not given)	-1.4%	nt	nt	nt	nt	nt
COc1ccc(/C=C(/C(=O)c2cccs2)N2C=CC=CC2=C(C#N)C#N)cc1	-22.0%	41.0*	46.8*	-4.3%	-4.7%	0.5%
CCN(CC)C(=O)Oc1ccc2ccccc2c1Cl	1.1%	43.1*	80.0*	-1.0%	2.0%	-11.5%
Cc1c(CC(=O)NC(C)C)c(=O)oc2cc3c(cc12)CCC(C)(C)O3	-4.2%	35.4*	53.9*	-6.7%	-5.3%	6.2%
